Assay outcomes deposited in PubChem BioAssay by National Center for Advancing Translational Sciences (NCATS).
Abeta rescue: qHTS for compounds that reverse cellular toxicity of Amyloid beta (A-beta) peptide in yeast: Primary Screen. Potency, µM (highest dose often 46.1 µM), hits mostly activators. yeast expressing A-beta42, growth rescue, OD600, 48 h; response scale: 0% DMSO, 100% iron-clioquinol control. actives 0.063% (n = 410,000); note: nearly all actives have a fitted effect of over 55% in size
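Yeast growth medium received pinned compounds, then yeast cells expressing toxic A-beta were added; plates incubated at 30 C for 48 hr. Growth read as absorbance at 600 nm, normalized to DMSO and equimolar FeCl3 plus clioquinol controls.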
Mito fusion yeast: qHTS Assay for Small Molecule Inhibitors of Mitochondrial Division or Activators of Mitochondrial Fusion; S. cerevisiae fusion-defective mutant growth rescue, CellTiterGlo 48 h; Potency, µM (doses to about 46.1 µM), for inactives: at the top dose growth rescue (activation), most hits filed as activators; actives 0.23% (n = 320,000); AID 485298, 2010; note: % of control where 0% means no effect; nearly all actives have a fitted effect of over 45% in size
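Yeast fusion mutant, YPEG (non-fermentable carbon), compound, 48 h at 37C non-permissive; CellTiterGlo added, 10 min RT, luminescence read. Rescued growth = division inhibition.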
FUS suppressor: qHTS for Suppressors of FUS Proteinopathy: Primary screen using FUS-linked yeast assay; S. cerevisiae FUS-expressing, growth rescue, OD600, 24 h; Potency, µM (highest dose often 76.6 µM), hits mostly activators; actives 0.24% (n = 390,000);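 note: plate controls were DMSO vehicle for no effect and reference control for full effect; nearly all actives have a fitted effect of over 55% in size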
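Quantitative HTS measuring growth restoration of FUS-toxic yeast. Galactose-induced cells (OD 0.005) were exposed 24hr at 30C to compounds at several concentrations, then absorbance at 600 nm was recorded.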
aSyn yeast inh: qHTS of alpha-syn Inhibitors. Potency, µM (highest dose often 46.1 µM), for the others: at the top dose growth rescue (activation), usual class: activators. actives 0.14% (n = 370,000). Yeast expressing alpha-synuclein, growth rescue, BacTiter-Glo, 24 h; note: % of control where 0% means no effect; nearly all actives have a fitted effect of over 65% in size
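Screening used galactose-induced yeast with toxic alpha-synuclein levels, exposed to compound for 24 hr at 30 deg C. Cell growth, read with BacTiter-Glo luminescence, gave the measured signal.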
TDP-43 yeast inh: qHTS of TDP-43 Inhibitors; AID 652104, 2013; actives 1.8% (n = 410,000); Potency, µM (series often up to 46.1 µM), without a hit: at the top dose growth rescue (activation), actives largely listed as activators; TDP-43 expressing yeast growth rescue, BacTiter-Glo, 24 h; note: % of control where 0% means no effect; nearly all actives have a fitted effect of over 50% in size
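Readout is BacTiter-Glo luminescence of cell growth, so inhibitors register as activators. TDP-43-expressing yeast at OD600=0.02 in galactose medium, after raffinose pregrowth to mid-log, were incubated with compound for 24 hr at 30 deg C.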
* hit, by the source's call; [ ] = another dose, or the depositor's remark. A selection: hits, their analogues and other compounds. The true share with any hit is near 2.2%. Calls come from the whole dose curve; as a rule, active = well fitted curve in the direction sought with a large enough effect; inconclusive = small, poorly fitted or top-dose-only effect, or another doubt; inactive = no such curve, though single readings can be large; an effect the other way counts as inactive or inconclusive. Potency is the fitted concentration of half-maximal effect.

`O=C(NCc1ccccc1)c1nc2ccccc2s1` gave Abeta rescue inactive, Mito fusion yeast -2.3%, FUS suppressor inactive, aSyn yeast inh -18.7% and TDP-43 yeast inh 22.4µM*.
Screening CC(=O)c1ccc(N2CCN(C(=O)c3ccc4[nH]c(C)c(C)c4c3)CC2)cc1 returned Abeta rescue inactive, FUS suppressor inactive, aSyn yeast inh 7.0% and TDP-43 yeast inh inconclusive.
Cc1ccc(S(=O)(=O)N2CCSC2)cc1C was read as Abeta rescue inactive, Mito fusion yeast 0.2%, FUS suppressor 0.891µM*, aSyn yeast inh 1.3% and TDP-43 yeast inh -11.1%.
For COc1ccc(/C=N\NC(=S)SCN2C(=O)C3CCC(C)(C2=O)C3(C)C)cc1 (stereo not drawn) the results were Abeta rescue inactive, FUS suppressor inactive, aSyn yeast inh inconclusive and TDP-43 yeast inh inconclusive.
`CCC(C)c1ccc(NC(=S)NCCn2cc(Br)cn2)cc1` (stereo not drawn) gave Abeta rescue 10µM*, Mito fusion yeast -1.5%, FUS suppressor inactive, aSyn yeast inh -0.7% and TDP-43 yeast inh -2.5%[0.397 µM].
Screening Cc1ccc([N+](=O)[O-])cc1S(=O)(=O)N1CCC(C)CC1 returned Abeta rescue inactive, Mito fusion yeast 1.4%, FUS suppressor inactive, aSyn yeast inh 12.8% and TDP-43 yeast inh 15.8µM*.
Screening Fc1ccc2cnc(-c3ccccc3)c(-c3cccc(C(F)(F)F)c3)c2c1 returned Abeta rescue inactive, Mito fusion yeast 18.4%, FUS suppressor inactive, aSyn yeast inh -2.0% and TDP-43 yeast inh 13.8%.
For Cc1cc(C)c(C(CC(=O)c2cccs2)C(C#N)C#N)c(C)c1 (stereo not drawn) the results were Abeta rescue inactive, Mito fusion yeast 28.1%, FUS suppressor inactive, aSyn yeast inh 1.4% and TDP-43 yeast inh 12.6µM*.
`O=C(NCCCc1ccccc1)[C@H](Cc1c[nH]c2ccccc12)NC1(C(=O)NCCc2c[nH]c3ccccc23)CCOCC1` gave FUS suppressor 22.4µM*.
Screening COc1cccc(Cn2c(=O)n(CC3CCC(C(=O)N4CCCCC4)CC3)c(=O)c3sccc32)c1 (stereo not drawn) returned Abeta rescue inactive, FUS suppressor 20µM* and TDP-43 yeast inh inconclusive.
`Cc1ccc(Nc2ncnc3onc(C)c23)cc1Cl` gave Abeta rescue inactive, FUS suppressor inactive and TDP-43 yeast inh 35.5µM*.
`COCCN(C[C@@H]1[C@H](c2ccccc2)[C@H](CO)N1c1nc(C)c(C)s1)S(=O)(=O)c1ccccc1[N+](=O)[O-]` gave FUS suppressor inactive.
`O=C(O)c1ccccc1NS(=O)(=O)c1cccc(C(F)(F)F)c1` gave Abeta rescue inactive, Mito fusion yeast -0.2%, FUS suppressor inactive, aSyn yeast inh 13.5% and TDP-43 yeast inh -6.0%.
`Cc1nc(C(=O)Nc2cc(Cl)ccc2Cl)nn1-c1cc(OC(C)C)c(Cl)cc1Cl` gave Abeta rescue inactive, Mito fusion yeast 8.3%, FUS suppressor inactive, aSyn yeast inh 5.0% and TDP-43 yeast inh 10.3%.
CCCCC(c1nnnn1CC1CCCO1)N1CCN(c2nc3ccccc3s2)CC1 (stereo not drawn) was read as Abeta rescue inactive, Mito fusion yeast 14.1µM*, FUS suppressor inactive, aSyn yeast inh -3.4% and TDP-43 yeast inh -4.4%.
`Cc1ccc(CCN=c2c([N+](=O)[O-])nn(-c3ccccc3)n2O)cc1` gave Abeta rescue inactive, Mito fusion yeast 5.7%, FUS suppressor inactive, aSyn yeast inh 20.0% and TDP-43 yeast inh 11.2µM*.
Cc1ccccc1NC(=O)C1CCCN1S(=O)(=O)c1cccnc1 (stereo not drawn) was read as FUS suppressor inactive.
For COc1cc(Cl)c(C)cc1NC(=O)c1c(C)oc2nc(C)nc(N3CCCC3)c12 the results were Abeta rescue inactive, FUS suppressor inactive and TDP-43 yeast inh -8.4%.
For CCS(=O)(=O)c1ccccc1C(=O)N(Cc1cccnc1)c1nc2cc(C)c(C)cc2s1 the results were Abeta rescue inactive, FUS suppressor inconclusive and TDP-43 yeast inh inconclusive.
Screening Cc1cc(C)c(C(=O)N2CCCC(Nc3ccc(F)cc3)C2)o1 (stereo not drawn) returned Abeta rescue inactive, Mito fusion yeast inconclusive, FUS suppressor inactive, aSyn yeast inh -0.1% and TDP-43 yeast inh 24.5%.
Screening CC(C)C[C@@H]1COc2cc(Br)ccc2S(=O)(=O)N1Cc1cn(CC2CCCCC2)nn1 returned FUS suppressor inactive.
COc1cc(NS(=O)(=O)c2ccc(-c3cc(C)no3)cc2)cc(OC)c1 was read as Abeta rescue inactive, FUS suppressor inactive and TDP-43 yeast inh inconclusive.
Screening CC(C)CC1C(=O)N(Cc2cn(CCC3OCCO3)nn2)CCS(=O)(=O)N1Cc1ccc(-c2ccccc2)cc1 (stereo not drawn) returned Abeta rescue inactive, FUS suppressor inconclusive, aSyn yeast inh 0.0% and TDP-43 yeast inh 22.4µM*.
Cc1ccc(C(=O)O/N=C(\N)c2cccc([N+](=O)[O-])c2)cc1 was read as Abeta rescue inactive, Mito fusion yeast -2.5%, FUS suppressor inactive, aSyn yeast inh -12.7% and TDP-43 yeast inh 10µM*.
`c1ccc(OCc2nnnn2-c2ccccc2)cc1` gave Abeta rescue inactive, Mito fusion yeast -6.6%, FUS suppressor inactive, aSyn yeast inh -6.8% and TDP-43 yeast inh 13.5%.
`CC(=O)Nc1ccc(-c2ccnc3c2CC(C(=O)Nc2cccc(Oc4ccccc4)c2)O3)cc1` (stereo not drawn) gave Abeta rescue inactive, FUS suppressor 11.2µM*, aSyn yeast inh 13.4% and TDP-43 yeast inh inconclusive.
Screening CCOC(=O)c1c(-c2ccc(C)cc2)csc1NC(=O)CCN1CC(C)OC(C)C1 (stereo not drawn) returned Abeta rescue inactive, Mito fusion yeast 12.6µM*, aSyn yeast inh 8.7% and TDP-43 yeast inh -0.4%.
For C#CCOCCOCCOCCNc1nc(N2CCN(C(=O)CCCCCCCCCCNC(=O)[C@H](CCCCN)n3cc(C[C@@H](C)CC)nn3)CC2)nc(N2CCN(C(=O)CCCCCCCCCCNC(=O)[C@@H]([C@H](C)O)n3cc(C)nn3)CC2)n1 the results were Abeta rescue inactive, Mito fusion yeast -4.8%, FUS suppressor inconclusive, aSyn yeast inh -60.2% and TDP-43 yeast inh 31.5%.
CCOc1ncccc1C(=O)Nc1ccc(Cl)cc1 was read as Abeta rescue inactive, Mito fusion yeast 15.4%, FUS suppressor inactive, aSyn yeast inh -5.8% and TDP-43 yeast inh 11.2µM*.
`COC(=O)c1cc(-c2ccc(C(C)=O)cc2)c(=O)n2c1CCC2` gave FUS suppressor inactive.
CN(C)c1cccc(/C=C2\CC3(OC(=O)c4ccc(Cl)cc4)CCCN2C3)c1 (stereo not drawn) was read as FUS suppressor inactive.
Screening C[C@]1(C2CCCC2)Cc2cc(OCC(=O)O)c(Cl)c(Cl)c2C1=O returned Abeta rescue inactive, FUS suppressor inactive, aSyn yeast inh 4.3% and TDP-43 yeast inh 8.2%.
